The values that follow come from PubChem BioAssay (Tox21).

The source made the active and inactive calls. Calls follow the shape of the dose curve; as a rule, active = well fitted curve in the direction sought with a large enough effect in the repeat runs; inconclusive = weak or mixed curves; inactive = flat fitted curve, though single readings scatter.
% is scaled to controls: 0 for no effect and ±100 for the full control effect.

This assay is described as follows: qHTS assay to test for compound auto fluorescence at 535 nm (green) in HEK293 cells (AID 720680). The settings on record: green autofluorescence 485/535 nm; series mostly up to 91.3 µM. The source says:
U.S. Tox21 Program National Center for Advancing Translational Sciences [NCATS] NIH Chemical Genomics Center [NCGC] U.S. Environmental Protection Agency [EPA] National Institutes of Environmental Health Sciences [NIEHS] National Toxicology Program [NTP] U.S. Food and Drug Administration [FDA] Tox21 Assay Overview: Compound auto fluorescence often interferes with screening of the compound library against various biological targets and signaling pathways. Some of these compounds may have fluorophoric properties. Such properties may interfere with the assay outputs resulting in false positives and/or negatives. To decrease such complications and ensure the compound activities are relevant in terms of biological response, the Tox21 10K compound library was screened for auto fluorescence. From the fluorophores used as reporter signals in our screening assays, the auto fluorescence equivalencies of compounds against three fluorophores have been evaluated: Triamterene, Fluorescein and Rose Bengal sodium for blue, green and red fluorescence, respectively. The fluorescence intensities were measured using Excitation/Emission wavelengths at 405/460nm, 485/535nm and 540/590nm for blue, green and red labels, respectively. This assay includes the green fluorescence data.
Tox21 Assay Protocol Summary: 2,000 HEK293 cells in 5 uL of culture medium containing 10% dialyzed FBS per well were dispensed into black wall/clear bottom 1536-well plates using a Multidrop Combi Dispenser (Thermo Scientific). The assay plates were incubated for 4-5 hr at 37C to allow cell attachment to the well bottom, followed by the transfer of 23 nL compound or DMSO vehicle by a pintool work station (Kalypsys, San Diego, CA). After the assay plates were incubated overnight at 37C and 5% CO2, fluorescence intensities in the assay plates were measured by an Envision (PerkinElmer, Shelton, CT) plate reader using three labels for measuring blue, green and red fluorescence at […] 460, 535 and 590nm respectively.
Consider `NNS(=O)(=O)c1ccc(Oc2ccc(S(=O)(=O)NN)cc2)cc1`, for which the molecule was called inactive.

With `C=CCCCCCCCCO`, the outcome was inactive. As to `CCCCOc1cc(C(=O)NCCN(CC)CC)c2ccccc2n1`, the fluorescence, % of fluorescein is 0.0154% [at 18.6 µM] (inactive). As for `C[C@@H]1CN(c2c(F)c(F)c3c(=O)c(C(=O)O)cn(C4CC4)c3c2F)C[C@H](C)N1`, the call was inactive. Same read-out and setting: to `CCC/C=C/CO` belongs “inactive”; to `CN(CCCN1c2ccccc2CCc2ccccc21)CC(=O)c1ccc(Cl)cc1`, “inactive”; to `C=CCCC=C`, “inactive”.

For `Cc1ccc(C(C)C)cc1O`, the molecule was called inactive. In the case of `CCN1CC(CCN2CCOCC2)C(c2ccccc2)(c2ccccc2)C1=O` (stereo not given), the molecule was classed as inactive. For `OCc1c2ccccc2cc2ccccc12`, the call was inactive. Same read-out and setting: to `Cc1cccc(C)c1NC(=O)CN1CCCCCC1` belongs “inactive”; to `CCOC(=O)COc1ccc2c(c1)CC(NCC(O)c1cccc(Cl)c1)CC2` (stereo not given), “inactive”. As for `Cc1cc2c(s1)Nc1ccccc1N=C2N1CCN(C)CC1`, the molecule was called inactive. On the same count and under the same terms, next, `O=C1N(c2ccccc2)c2ccccc2C1(Cc1ccncc1)Cc1ccncc1`: “inactive”. On the same count and under the same terms, next, `OCCN(CCO)c1ccccc1`: “inactive”; `CCOC(=O)[C@H](CCc1ccccc1)N[C@@H](C)C(=O)N1Cc2cc(OC)c(OC)cc2C[C@H]1C(=O)O`: “inactive”; `NC/C=C/C(=O)O`: “inactive”. On the same count and under the same terms, to `CC(C)=CCC[C@](C)(O)[C@@H]1CC=C(C)CC1` belongs “inactive”; to `Cc1c[nH]c(=S)[nH]c1=O`, “inactive”. Consider `O=S(=O)(O)C(F)(F)F`, for which the outcome was inactive. For the molecule `CC(C)(C)c1cccc(O)c1`, the call was inactive.

On to `C1CSCCS1`, for which the result was inactive. On to `CCN(O)CC`, for which the result was inactive.

As to `COC(=O)c1ccc2cc(C(=O)OC)ccc2c1`, the fluorescence, % of fluorescein was -0.0047% [at 18.6 µM] (inactive). Consider `CCOC(=O)CS`, for which the outcome was inactive. Regarding `CCNCCO`, the molecule was classed as inactive. Regarding `Cc1c(-c2ccccc2)oc2c(C(=O)OCCN3CCCCC3)cccc2c1=O`, the fluorescence, % of fluorescein is -0.0807% [at 18.6 µM] (inactive). For the molecule `O=C(O)[C@@H]1CSCN1`, the molecule was called inactive. The same measure, in the same setting: to `Cc1cc2nc(N)sc2cc1C` belongs “inactive”. Same read-out and setting: next, `CCc1nnc(NS(=O)(=O)c2ccc(N)cc2)s1`: “inactive”. The same measure, in the same setting: to `CC/C=C\CCOC(=O)C(C)C` belongs “inactive”; to `CCOC(=O)NCCC[Si](OCC)(OCC)OCC`, “inactive”.

As for `CN1CCN(C2=Nc3cc(F)ccc3Cc3ccccc32)CC1`, the call was inactive.

Turning to `CCCCCCCCCC#N`, the result was inactive. As to `O=C1C=CC(=O)O1`, the molecule was classed as inactive. Still for that read-out and setting: next, `CCCCC1CCC(=O)O1` (stereo not given): “inactive”; `CCCOCCC`: “inactive”; `O=C(C(Cl)Cl)N1CCOC12CCCCC2`: “inactive”. For the molecule `C=CCc1cc(OC)c(O)c(C(=O)NCCO)c1`, the call was inactive. The same measure, in the same setting: next, `CN1CCN(c2c(F)cc3c(=O)c(C(=O)O)cn(CCF)c3c2F)CC1`: “inactive”.
